Test results: PubChem BioAssay (NCATS)
Inconclusive results are not listed. A call without a number means that no potency is given here. Unmarked numbers belong to inactive results. Activity calls are given as the source filed them. Unless noted, calls follow the shape of the dose curve; as a rule, active = well fitted curve in the direction sought with a large enough effect; inconclusive = small, poorly fitted or top-dose-only effect, or another doubt; inactive = no such curve, though single readings can be large; an effect the other way counts as inactive or inconclusive.

Key:
[1] = biological target: Calcium and integrin-binding protein 1 (Homo sapiens) (UniProt Q99828); assay: Primary qHTS for Identification of Calcium Integrin Binding Protein 1 (CIB1) Competitor (AID 1508620); conditions: CIB1-GST / FITC-alphaIIb peptide fluorescence polarization; series mostly up to 114 µM;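 also: GST tagged CIB1 binding a fluorescein labelled alphaIIb integrin peptide tracer; top concentration of the series differs between compounds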
Method in brief: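 CIB1-GST (1 uM final) and compound incubated 15 min at room temperature before adding FITC-alphaIIb peptide tracer (100 nM final). Competition for binding read by fluorescence polarization (ex 480, em 540) after another 15 min at room temperature.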

[2] = Primary qHTS for small molecule stabilizers of the endoplasmic reticulum resident proteome: Secreted ER Calcium Modulated Protein (SERCaMP) assay (AID 1508630); conditions: SH-SY5Y GLuc-SERCaMP (Gaussia luciferase released on ER calcium loss) secretion, thapsigargin, luminescence; series mostly up to 38.4 µM
Method in brief: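 GLuc-SERCaMP-expressing SH-SY5Y cells, pretreated 16 h with compound, are challenged with thapsigargin to empty ER calcium stores; after 4 h, coelenterazine is added directly to the medium and luminescence is imaged.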

[3] = A High-Content qHTS Against Drug Library for the Identification of Small Molecules that Inhibit DYT1 Early Onset Primary Dystonia-Associated Cell Pathology (AID 1645839; calls by dose curve); conditions: HEK293 Flp-In EGFP-delE TorsinA, punctate imaging, 48 h; series mostly up to 46.1 µM
Method in brief: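 In this high-content image screen, delE TorsinA mislocalization in inducible Flp-In 293 cells is scored as %pathology, with cell count serving as the counterscreen. Compound exposure lasts 48 h under tetracycline induction in reduced-serum medium.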

[4] = biological target: Cytochrome P450 2C9 (Homo sapiens) (UniProt P11712); assay: Cytochrome P450 family 2 subfamily C member 9 (CYP2C9) small molecule antagonists: luciferase biochemical (cell-free) qHTS assay (AID 1645842; active = well fitted curve in the direction sought with a large enough effect in the repeat runs; an effect the other way counts as inactive or inconclusive; also: nearly all actives have a fitted effect of over 55% in size); conditions: P450-Glo CYP2C9 enzyme assay, luciferin luminescence; series mostly up to 57.4 µM
Method in brief: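 Luminescence, after 20 min with luciferin detection reagent, reflected CYP2C9 turnover during a 1 h NADPH-driven reaction at 37C. Enzyme-substrate mix contained 0.4% bovine serum albumin and was preincubated with compound 10 min at room temperature.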

[5] = Primary qHTS for inhibitors of nuclear receptor binding SET domain protein 2 (NSD2) in an isogenic RCH-ACV NSD2 p.E1099K mutant (9B) (AID 1645876); conditions: RCH-ACV (leukaemia line) NSD2 E1099K (9B) viability, CellTiter-Glo, 72 h; series mostly up to 44.9 µM; also: nearly all actives have a fitted effect of over 70% in size
[6] = biological target: Cytochrome P450 2D6 (Homo sapiens) (UniProt P10635); assay: Cytochrome P450 family 2 subfamily D member 6 (CYP2D6) small molecule antagonists: luciferase biochemical (cell-free) qHTS assay (AID 1645840; active = well fitted curve in the direction sought with a large enough effect in the repeat runs; an effect the other way counts as inactive or inconclusive; also: nearly all actives have a fitted effect of over 55% in size; also: potency is read from the fitted curve at half-maximal effect); conditions: P450-Glo CYP2D6 enzyme, luciferin luminescence, 1 h; series mostly up to 57.4 µM
Method in brief: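 P450-Glo luminescent screen: recombinant CYP2D6 enzyme–proluciferin substrate mix preincubated with compound 10 min at room temperature, then NADPH regeneration added for 1 h at room temperature. Detection reagent added for 20 min; luciferin light read as relative luminescence units.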

[7] = biological target: Cytochrome P450 3A4 (Homo sapiens) (UniProt P08684); assay: Cytochrome P450 family 3 subfamily A member 4 (CYP3A4) small molecule antagonists: luciferase qHTS assay (AID 1645841; active = well fitted curve in the direction sought with a large enough effect in the repeat runs; an effect the other way counts as inactive or inconclusive; also: nearly all actives have a fitted effect of over 45% in size); conditions: P450-Glo CYP3A4 enzyme assay, luciferin luminescence; series mostly up to 57.4 µM
Method in brief: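 Luminescent CYP3A4 activity readout: compounds plus enzyme-substrate mix 10 min at room temperature, reaction started with NADPH regenerating system for 1 h, stopped with detection reagent, read after 20 min. Ketoconazole served as control.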

Calcium and integrin-binding protein 1 (Homo sapiens), sequence (Q99828 whole entry, looked up): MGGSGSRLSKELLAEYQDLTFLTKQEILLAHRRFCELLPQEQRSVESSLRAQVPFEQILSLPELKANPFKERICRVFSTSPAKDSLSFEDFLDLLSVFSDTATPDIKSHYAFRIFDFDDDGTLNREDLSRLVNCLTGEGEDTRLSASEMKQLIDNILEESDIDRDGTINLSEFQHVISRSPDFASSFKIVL
Cytochrome P450 2D6 (Homo sapiens), sequence (P10635 whole entry, looked up): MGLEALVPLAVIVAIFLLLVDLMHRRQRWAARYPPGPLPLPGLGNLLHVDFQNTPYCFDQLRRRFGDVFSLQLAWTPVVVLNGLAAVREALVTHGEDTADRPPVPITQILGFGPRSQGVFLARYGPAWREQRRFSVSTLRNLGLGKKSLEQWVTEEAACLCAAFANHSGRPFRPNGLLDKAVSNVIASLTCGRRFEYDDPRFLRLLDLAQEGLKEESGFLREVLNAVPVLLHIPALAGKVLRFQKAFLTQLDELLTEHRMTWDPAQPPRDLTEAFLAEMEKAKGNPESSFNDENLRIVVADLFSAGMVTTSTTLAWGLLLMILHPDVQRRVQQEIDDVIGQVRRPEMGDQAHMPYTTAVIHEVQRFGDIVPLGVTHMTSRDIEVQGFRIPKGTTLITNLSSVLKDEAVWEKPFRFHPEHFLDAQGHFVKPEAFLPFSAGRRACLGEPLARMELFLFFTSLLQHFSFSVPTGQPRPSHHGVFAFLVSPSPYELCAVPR
Cytochrome P450 2C9 (Homo sapiens), sequence (P11712 whole entry, looked up): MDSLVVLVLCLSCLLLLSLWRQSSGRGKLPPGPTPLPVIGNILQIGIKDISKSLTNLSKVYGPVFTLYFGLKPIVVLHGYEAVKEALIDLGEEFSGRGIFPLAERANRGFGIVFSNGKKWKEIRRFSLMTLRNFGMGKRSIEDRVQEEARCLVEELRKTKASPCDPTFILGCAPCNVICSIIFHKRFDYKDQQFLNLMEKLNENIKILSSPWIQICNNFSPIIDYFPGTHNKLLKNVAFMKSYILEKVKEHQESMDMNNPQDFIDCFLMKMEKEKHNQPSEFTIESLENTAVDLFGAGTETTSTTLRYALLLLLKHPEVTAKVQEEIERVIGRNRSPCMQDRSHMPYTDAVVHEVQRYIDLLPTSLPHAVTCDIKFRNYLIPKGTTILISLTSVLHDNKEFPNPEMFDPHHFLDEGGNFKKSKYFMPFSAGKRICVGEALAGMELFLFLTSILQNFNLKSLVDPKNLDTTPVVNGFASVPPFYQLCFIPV
Cytochrome P450 3A4 (Homo sapiens), sequence (P08684 whole entry, looked up): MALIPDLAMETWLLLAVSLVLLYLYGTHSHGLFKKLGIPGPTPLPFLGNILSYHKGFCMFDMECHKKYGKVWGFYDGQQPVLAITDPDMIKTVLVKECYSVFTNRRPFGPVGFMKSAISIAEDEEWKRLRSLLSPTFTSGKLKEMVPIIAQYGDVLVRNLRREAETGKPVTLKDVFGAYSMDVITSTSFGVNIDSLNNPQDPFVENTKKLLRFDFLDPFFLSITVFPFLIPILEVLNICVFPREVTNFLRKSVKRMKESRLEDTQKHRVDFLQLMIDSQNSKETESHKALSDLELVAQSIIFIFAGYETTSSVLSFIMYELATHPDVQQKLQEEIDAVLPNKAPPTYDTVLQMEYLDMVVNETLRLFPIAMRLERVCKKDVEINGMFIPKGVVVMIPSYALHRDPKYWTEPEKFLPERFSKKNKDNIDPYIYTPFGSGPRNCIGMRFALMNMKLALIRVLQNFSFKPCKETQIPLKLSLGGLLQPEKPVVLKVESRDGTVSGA

For `CC1=CC(=O)C2C(C)(C)CCC[C@]2(C)[C@H]1CO` (stereo partly specified), the Potency [1] was “inactive”.
In the case of `C/C1=C\C[C@]2(C)C(=O)C(O)=C([C@H](C)CO)[C@H]2C/C=C(\C)[C@@H](O)CC/C(C)=C/CC1`, the Potency [1] is reported as “inactive”.
With `Cc1cc(Nc2nc(NC(C)c3ncc(F)cn3)ncc2Cl)n[nH]1` (stereo unspecified) the Potency [1] was “inactive”.
With `C=CC(C)(O)CC/C=C(\C)C(=O)OC1C(O)C(CO)OC(OC(=O)C23CCC(C)(C)CC2C2=CCC4C5(C)CCC(OC6OC(COC7OCC(OC(C)=O)C(O)C7OC7OC(COC(C)=O)C(O)C(O)C7O)C(O)C(O)C6O)C(C)(C)C5CCC4(C)C2(C)C(O)C3O)C1OC1OCC(OC2OCC(O)C(OC3OCC(O)C(O)C3O)C2O)C(O)C1O` (stereo unspecified) the activity change, negative = inhibition [1] was 3.39% [at 12.4 µM].
With `CCC(C(=O)O)c1ccc(N2Cc3ccccc3C2=O)cc1` (stereo unspecified) the Potency [1] was “inactive”, the outcome [2] was “inactive” and the Potency [3] was “inactive”. The Potency [4] was “inactive” and the Potency [5] was “inactive”.
For `O=[N+]([O-])c1cn2c(n1)OCC(OCc1ccc(OC(F)(F)F)cc1)C2` (stereo unspecified), the Potency [1] was “inactive” and the Potency [6] was “inactive”.
With `C=C1CC[C@H]2[C@@](C)(CCC(O)[C@@]2(C)CO)[C@@H]1CCC1=CCOC1=O` (stereo partly specified) the Potency [1] was “inactive”.
In the case of `O=C(O)c1ccccc1NCCc1ccccc1`, the Potency [1] is reported as “inactive”, the outcome [2] is reported as “inactive” and the Potency [3] is reported as “inactive”. The Potency [6] was 11 µM (active) and the Potency [5] was “inactive”.
In the case of `OCC1OC(Oc2cc(O)cc(/C=C/c3ccc(O)cc3)c2)C(O)C(O)C1O` (stereo unspecified), the Potency [1] is reported as “inactive”.
For `C[C@@H](O)[C@H](NC(=O)c1ccc(C#Cc2ccc(CN3CCOCC3)cc2)cc1)C(=O)NO`, the Potency [1] was “inactive” and the Potency [6] was “inactive”.
In the case of `CCOCCOC(=O)/C=C/c1ccc(OC)cc1`, the Potency [1] is reported as “inactive” and the Potency [3] is reported as “inactive”.
In the case of `CCNCc1nc2c(N)nc3ccccc3c2n1CC(C)(C)O`, the Potency [1] is reported as “inactive” and the Potency [6] is reported as 5.35 µM (active).
With `COc1ccc(CCC(=O)c2c(O)cc(O)cc2O[C@@H]2O[C@H](CO)[C@@H](O)[C@H](O)[C@H]2O)cc1` the Potency [1] was “inactive”.
With `CCc1cccc(CC)c1NC(=O)c1nn(C)c2c1CCc1cnc(Nc3ccc(C(=O)NC4CCN(C)CC4)cc3OC(F)(F)F)nc1-2` the Potency [1] was “inactive” and the Potency [6] was 9.28 µM (active).
For `COc1ccc(-c2nc(-c3ccc(-c4cccc(Cl)c4)o3)[nH]c2-c2ccc(OC)cc2)cc1`, the Potency [1] was “inactive” and the Potency [6] was “inactive”.
With `CC(C)N(CCCCOCC(=O)NS(C)(=O)=O)c1cnc(-c2ccccc2)c(-c2ccccc2)n1` the Potency [1] was “inactive”.
In the case of `c1cc(OCCCN2CCCCC2)ccc1CN1CCCCC1`, the Potency [1] is reported as “inactive”, the Potency [6] is reported as “inactive” and the Potency [7] is reported as “inactive”. For the same molecule, the Potency [4] was “inactive”.
With `O=C(O)CCCCCC[C@H]1C(=O)NC(=O)N1CC[C@@H](O)C1CCCCC1` the Potency [1] was “inactive”.
`CC(=O)O[C@@H]1[C@H](O)[C@@H](O[C@@H]2O[C@@H](C)[C@H](O[C@@H]3OC[C@@H](O)[C@H](O[C@@H]4OC[C@@H](O)[C@H](O)[C@H]4O)[C@H]3O)[C@@H](O[C@@H]3O[C@H](CO)[C@@H](O)[C@H](O)[C@H]3O)[C@H]2O)[C@H](OC(=O)[C@]23CCC(C)(C)C[C@H]2C2=CCC4[C@@]5(C)CC[C@H](O[C@@H]6O[C@H](C(=O)O)[C@@H](O)[C@H](O[C@@H]7OC[C@@H](O)[C@H](O)[C@H]7O)[C@H]6O[C@@H]6O[C@H](CO)[C@H](O)[C@H](O)[C@H]6O)[C@@](C)(C=O)C5CC[C@@]4(C)[C@]2(C)CC3)O[C@@H]1C` (stereo partly specified) gave an activity change, negative = inhibition [1] of -6.59% [at 12.4 µM].
